Among the test systems are SK-MEL-2 melanoma; EKVX NSCLC; SN12C renal; UO-31 renal; TK-10 renal; ACHN renal; CAKI-1 renal; A498 renal; CCRF-CEM leukemia; MOLT-4 leukemia; SR leukemia; RPMI-8226 leukemia; OVCAR-8 ovarian; OVCAR-5 ovarian; OVCAR-4 ovarian; SK-OV-3 ovarian; IGROV1 ovarian; OVCAR-3 ovarian; HS 578T breast; NCI/ADR-RES ovarian.
What all share (assay): NCI-60 one-dose screen, 48 h (100 = growth as untreated, 0 = no growth, -100 = all killed)
Common to all, as to conditions: 10 µM unless noted

The panel holds about 83,000 compounds, 20% with a hit somewhere; the sample as a whole holds those more often.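 Cell lines were cultured in 96-well plates, exposed to a single compound concentration, and assessed for percent growth 48 hours later.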 A number with no mark means an inactive call. Calls of active or inactive are those of the source. How the source made its calls: active means growth percent below 10; inactive means the rest.

For the compound `Cc1cc(=O)oc2cc(OCCn3c(C)nn(-c4ccc(Cl)cc4)c3=O)ccc12`, the growth with SK-MEL-2 melanoma is 3.55% (active); in the assay with EKVX NSCLC, 58.7%; in the assay with SN12C renal, 51.8%; in the assay on UO-31 renal it was 42.8%; with TK-10 renal, 59.6%; in the assay on ACHN renal, 41.9%. In addition, the growth in the assay on CAKI-1 renal was 19.5%; with A498 renal, 25.7%; with CCRF-CEM leukemia it was 13.4%; with MOLT-4 leukemia, 37.6%; with SR leukemia, 21.2%; in the assay on RPMI-8226 leukemia, 31%. Moreover, the growth in the assay with OVCAR-8 ovarian was 17.7%; in the assay on OVCAR-5 ovarian, 38.8%; in the assay on OVCAR-4 ovarian, 67.1%; with SK-OV-3 ovarian, 41.1%; in the assay with IGROV1 ovarian it was 59.7%; in the assay on OVCAR-3 ovarian it was 14.8%. In addition, the figures for the growth in the assay on HS 578T breast and with NCI/ADR-RES ovarian were 34.8% and 24.7%, respectively.

As to `O=C(CSc1ncc(-c2ccccc2)n1-c1ccccc1)Nc1ccc(-c2nc3ccccc3s2)cc1`, the growth in the assay with SK-MEL-2 melanoma was 80.6%; in the assay with EKVX NSCLC, 103%; in the assay with SN12C renal it was 71.2%; in the assay with UO-31 renal it was 98.4%; in the assay on TK-10 renal it was 44.2%; in the assay on ACHN renal it was 102%. Moreover, the growth was 87.4% in the assay on CAKI-1 renal; 107% with A498 renal; 83.8% with CCRF-CEM leukemia; 66.6% in the assay on MOLT-4 leukemia; 73% with SR leukemia; 65.5% in the assay on RPMI-8226 leukemia. In addition, the growth was 27.2% in the assay with OVCAR-8 ovarian; 82.5% in the assay on OVCAR-5 ovarian; 52.5% in the assay with OVCAR-4 ovarian; 116% with SK-OV-3 ovarian; 73.4% in the assay with IGROV1 ovarian; 95.4% with OVCAR-3 ovarian. Moreover, the growth is 91.9% in the assay on HS 578T breast and 61.2% in the assay on NCI/ADR-RES ovarian.

Turning to `CC(NC(N)=S)c1ccccc1` (centres undefined), the growth with SK-MEL-2 melanoma was 120%; in the assay with EKVX NSCLC, 103%; in the assay on SN12C renal, 98.3%; in the assay with UO-31 renal, 93.2%; in the assay on TK-10 renal it was 99%; with ACHN renal, 108%. Further, the growth in the assay on CAKI-1 renal is 104%; in the assay on A498 renal, 98.1%; in the assay on CCRF-CEM leukemia, 129%; in the assay with MOLT-4 leukemia it was 98.8%; in the assay with SR leukemia it was 100%; in the assay with RPMI-8226 leukemia it was 116%. The growth was 106% with OVCAR-8 ovarian; 97.5% in the assay on OVCAR-5 ovarian; 106% with OVCAR-4 ovarian; 99.3% in the assay on SK-OV-3 ovarian; 110% in the assay with IGROV1 ovarian; 111% with OVCAR-3 ovarian. Also, the values for the growth in the assay with HS 578T breast and with NCI/ADR-RES ovarian were 98.9% and 106%, respectively.

In the case of `Oc1ccc(/C=N/Nc2nc3ccccc3s2)c(O)c1`, the growth in the assay on SK-MEL-2 melanoma was 24%; with EKVX NSCLC, 43.2%; in the assay with SN12C renal it was 49.9%; in the assay on UO-31 renal, 10.2%; with TK-10 renal, 22.9%; in the assay with ACHN renal, 23.2%. The growth in the assay with CAKI-1 renal was 12.3%; in the assay on A498 renal, 77.9%; in the assay with CCRF-CEM leukemia, 27.1%; in the assay with MOLT-4 leukemia it was 18.8%; in the assay on SR leukemia, 6.63% (active); in the assay with RPMI-8226 leukemia, 37.4%. Besides, the growth in the assay on OVCAR-8 ovarian is 26.6%; in the assay with OVCAR-5 ovarian, 47.1%; in the assay on OVCAR-4 ovarian, 21.5%; with SK-OV-3 ovarian, 8.68% (active); in the assay on IGROV1 ovarian, 22.3%; in the assay with OVCAR-3 ovarian it was 18.6%. The growth with HS 578T breast is 49.2%; in the assay on NCI/ADR-RES ovarian it was 17.7%.

On to `COc1cc(/C=N/NC(=O)c2ccc(C(F)(F)F)nc2Nc2ccc(Cl)cc2C)ccc1O`, for which the growth with SK-MEL-2 melanoma was 18.8%; in the assay on EKVX NSCLC it was 38.4%; in the assay with SN12C renal, 68.6%; with UO-31 renal, 0.291% (active); in the assay with TK-10 renal, 49.7%; with ACHN renal, 33.4%. In addition, the growth with CAKI-1 renal was 39.6%; in the assay with A498 renal, -37.9% (active); with CCRF-CEM leukemia it was 12.6%; in the assay on MOLT-4 leukemia, -23.6% (active); in the assay on SR leukemia, -14.6% (active); in the assay on RPMI-8226 leukemia, 26.8%. Further, the growth is 46.7% with OVCAR-8 ovarian; 57.5% in the assay with OVCAR-5 ovarian; 27.2% with OVCAR-4 ovarian; 44.3% in the assay with SK-OV-3 ovarian; 25.1% with IGROV1 ovarian; 30.4% in the assay on OVCAR-3 ovarian. Further, the growth is -15.1% (active) with HS 578T breast and 30.3% with NCI/ADR-RES ovarian.

Consider `Cc1cc(C)nc(NS(=O)(=O)c2ccc(Nc3nc4nc(SCc5ccccc5)nc(-c5ccc(O)cc5)c4c(=O)[nH]3)cc2)n1`, for which the growth with SK-MEL-2 melanoma was 92%; in the assay on EKVX NSCLC, 96%; in the assay on SN12C renal, 102%; with UO-31 renal, 97%; in the assay on TK-10 renal, 105%; in the assay with ACHN renal it was 104%. Further, the growth in the assay with CAKI-1 renal was 85.9%; in the assay on A498 renal it was 90.7%; with CCRF-CEM leukemia, 71.2%; in the assay with MOLT-4 leukemia it was 73.8%; with SR leukemia, 85.7%; in the assay with RPMI-8226 leukemia, 66.7%. The growth with OVCAR-8 ovarian is 97%; in the assay on OVCAR-5 ovarian, 96.2%; in the assay with OVCAR-4 ovarian, 104%; in the assay with SK-OV-3 ovarian, 94.9%; with OVCAR-3 ovarian, 120%; with HS 578T breast, 103%. Moreover, the growth in the assay on NCI/ADR-RES ovarian was 97.3%.

For the compound `O=C1C=CC(=O)N1c1ccccc1N1C(=O)C=CC1=O`, the growth with SK-MEL-2 melanoma is 98.6%; in the assay on EKVX NSCLC, 115%; with SN12C renal, 97.5%; in the assay with UO-31 renal, 79.4%; in the assay with TK-10 renal, 97.3%; in the assay on ACHN renal, 88%. The growth with CAKI-1 renal was 85.2%; with A498 renal it was 101%; in the assay on CCRF-CEM leukemia, 1.88% (active); in the assay on MOLT-4 leukemia, 99.2%; with SR leukemia, 92%; with RPMI-8226 leukemia, 124%. Besides, the growth was 107% in the assay with OVCAR-8 ovarian; 93.4% with OVCAR-5 ovarian; 116% in the assay with OVCAR-4 ovarian; 103% with SK-OV-3 ovarian; 95.3% in the assay with IGROV1 ovarian; 103% with OVCAR-3 ovarian. Moreover, the growth in the assay with HS 578T breast is 104%; with NCI/ADR-RES ovarian, 119%.

As for `O=C(Nc1ccc2c(c1)C(=O)c1ccccc1-2)c1ccccc1`, the growth with SK-MEL-2 melanoma was 82.4%; with EKVX NSCLC, 97.4%; in the assay with SN12C renal, 56.9%; with UO-31 renal it was 69.7%; in the assay with TK-10 renal, 46.9%; in the assay on ACHN renal it was 63.8%. Moreover, the growth in the assay on CAKI-1 renal was 74.7%; in the assay on A498 renal it was 66.4%; in the assay on CCRF-CEM leukemia it was 101%; with MOLT-4 leukemia, 97.7%; in the assay on SR leukemia, 81.7%; in the assay on RPMI-8226 leukemia, 63.5%. For the same compound, the growth with OVCAR-8 ovarian was 37.8%; with OVCAR-5 ovarian, 85.9%; with OVCAR-4 ovarian it was 15.9%; with SK-OV-3 ovarian, 110%; in the assay on IGROV1 ovarian, 73.4%; with OVCAR-3 ovarian it was 79.5%. Besides, the growth was 90.6% in the assay on HS 578T breast and 70.4% with NCI/ADR-RES ovarian.

Values taken from PubChem BioAssay (NCI).
